Laboratory results: PubChem BioAssay (NCATS)
Several values for one entry are separate records, joined by “and”; a condition that tells them apart may be missing. Identical values can stand only once. Results filed as inconclusive are left out. Activity calls are given as the source filed them. Unless noted, calls follow the shape of the dose curve; as a rule, active = well fitted curve in the direction sought with a large enough effect; inconclusive = small, poorly fitted or top-dose-only effect, or another doubt; inactive = no such curve, though single readings can be large; an effect the other way counts as inactive or inconclusive.

How the values were obtained:
[1] = biological target: Mitogen-activated protein kinase 10 (Mus musculus) (UniProt Q61831); assay: JNK3 AlphaScreen Assay (AID 530; active = well fitted curve in either direction with a large enough effect, not every such curve was filed as active;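 also: kinase came from lysate of stimulated human HepG2 cells; signal reports phosphorylation of biotinylated GST-cJun 1-79 at Ser73 with 10 µM ATP; % is scaled to controls: 0 for no effect and ±100 for the full control effect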)
How it was run: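 Compound titrations were preincubated 15 minutes at room temperature with substrate, antibody and pre-activated JNK3-containing HepG2 lysate. Reactions were started with 10 uM ATP and stopped with EDTA-containing bead buffer for AlphaScreen detection.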

[2] = MultiTox-Fluor Cytotoxicity Assay - LYMP1-002 - Live Cells (AID 955); also: % is scaled to controls: 0 for no effect and ±100 for the full control effect
How it was run: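 Human lymphoblastoid LYMP1-002 cells, 2500/well, treated 16 h at 37 C in complete medium. Live-cell protease activity via GF-AFC fluorescence (Ex/Em 405/510) after 60 min reagent incubation; AC50 from Hill fits.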

[3] = Cell Viability - LYMP2-013 (AID 970);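 also: 0% = DMSO only and full inhibition = tetraoctylammonium bromide control; nearly all actives have a fitted effect of over 55% in size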
How it was run: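 Human lymphoblastoid LYMP2-013 cells, 2500/well, treated 24 h at 37 C in complete medium; viability as intracellular ATP by CellTiter-Glo luminescence after 30 min. AC50 from Hill fits of qHTS concentration-response.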

[4] = Cell Viability - LYMP2-019 (AID 973);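 also: 0% = DMSO alone and full effect = 92 µM tetraoctylammonium bromide; nearly all actives have a fitted effect of over 55% in size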
How it was run: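 Human lymphoblastoid LYMP2-019 cells (2500/well) preincubated 5 h at 37 C, then treated 24 h at 37 C in complete medium. Viability by CellTiter-Glo ATP luminescence after 30 min at room temperature; AC50 from Hill fits.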

[5] = Cell Viability - LYMP2-023 (AID 975);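 also: cellular ATP measured by luciferase luminescence as viability proxy; cells exposed to compound for 24 hours at 37 °C; plate controls were DMSO only for no effect and 92 µM tetraoctylammonium bromide control for full effect; nearly all actives have a fitted effect of over 55% in size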
How it was run: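 LYMP2-023 human lymphoblastoid cells, 2500/well, preincubated 5 hr at 37 C, then compound-treated 24 hr at 37 C in complete medium. CellTiter-Glo luminescence (ATP) after 30 min at room temperature; AC50 from Hill-equation fits; tetraoctylammonium bromide positive control.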

[6] = Cell Viability - LYMP2-012 (AID 982);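 also: cellular ATP by luciferase luminescence where a drop means cytotoxicity; cells exposed to compound for one day before reading; 0% = DMSO only and full loss = 92 µM tetraoctylammonium bromide; nearly all actives have a fitted effect of over 55% in size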
[7] = Cell Viability - LYMP2-024 (AID 988);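 also: plate controls were DMSO only for no effect and 92 µM tetraoctylammonium bromide for full effect; nearly all actives have a fitted effect of over 60% in size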
How it was run: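 Human lymphoblastoid LYMP2-024 cells (2500/well) rested 5 hr, then treated with compound for 24 hr at 37 C in complete medium. Viability was measured as intracellular ATP by CellTiter-Glo luminescence. AC50 values came from Hill-equation fits.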

[8] = biological target: Estrogen receptor (Homo sapiens) (UniProt P03372); assay: qHTS assay for small molecule agonists of estrogen receptor alpha signaling (AID 588514; calls by dose curve;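 also: 0% = vehicle only and 100% = reference agonist; nearly all actives have a fitted effect of over 70% in size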)
Sequence of Estrogen receptor (Homo sapiens) (P03372 whole entry, looked up): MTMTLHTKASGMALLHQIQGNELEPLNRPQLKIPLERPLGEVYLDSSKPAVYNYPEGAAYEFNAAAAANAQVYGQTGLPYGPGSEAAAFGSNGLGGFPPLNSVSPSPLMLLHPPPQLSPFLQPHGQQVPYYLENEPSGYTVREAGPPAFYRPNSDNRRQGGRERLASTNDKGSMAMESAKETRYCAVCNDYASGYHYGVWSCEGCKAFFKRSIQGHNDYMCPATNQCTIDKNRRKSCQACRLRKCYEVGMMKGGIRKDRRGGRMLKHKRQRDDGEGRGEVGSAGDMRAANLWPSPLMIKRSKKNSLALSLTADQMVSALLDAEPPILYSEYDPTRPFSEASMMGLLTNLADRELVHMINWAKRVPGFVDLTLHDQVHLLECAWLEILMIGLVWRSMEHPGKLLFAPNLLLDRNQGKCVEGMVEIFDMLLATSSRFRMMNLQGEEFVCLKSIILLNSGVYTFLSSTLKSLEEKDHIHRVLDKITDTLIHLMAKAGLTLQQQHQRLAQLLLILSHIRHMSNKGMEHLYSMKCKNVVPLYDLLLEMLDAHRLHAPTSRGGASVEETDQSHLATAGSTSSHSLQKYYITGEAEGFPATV
How it was run: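 ER-alpha-UAS-bla GripTite HEK293 cells, 5000/well in 2% charcoal/dextran-stripped FBS medium, treated with compound titrations 18 h at 37 C. CCF4 beta-lactamase read by fluorescence after 2 h RT; normalised to 20 nM 17-beta-estradiol (100%) and DMSO (0%), Hill fit for EC50 and efficacy.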

[9] = biological target: Glucocorticoid receptor (Homo sapiens) (UniProt P04150); assay: qHTS assay for small molecule agonists of glucocorticoid receptor signaling (AID 588532; active = well fitted curve in the direction sought with a large enough effect in the signal ratio, with a control signal flat; the % refers to the signal ratio;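 also: 100% = dexamethasone at 0.1 µM and 0% = DMSO only wells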); settings: HeLa MMTV-bla, beta-lactamase ratio, agonist, 18 h; stronger effect = higher value; percent of dexamethasone control, DMSO zero
Sequence of Glucocorticoid receptor (Homo sapiens) (P04150 whole entry, looked up): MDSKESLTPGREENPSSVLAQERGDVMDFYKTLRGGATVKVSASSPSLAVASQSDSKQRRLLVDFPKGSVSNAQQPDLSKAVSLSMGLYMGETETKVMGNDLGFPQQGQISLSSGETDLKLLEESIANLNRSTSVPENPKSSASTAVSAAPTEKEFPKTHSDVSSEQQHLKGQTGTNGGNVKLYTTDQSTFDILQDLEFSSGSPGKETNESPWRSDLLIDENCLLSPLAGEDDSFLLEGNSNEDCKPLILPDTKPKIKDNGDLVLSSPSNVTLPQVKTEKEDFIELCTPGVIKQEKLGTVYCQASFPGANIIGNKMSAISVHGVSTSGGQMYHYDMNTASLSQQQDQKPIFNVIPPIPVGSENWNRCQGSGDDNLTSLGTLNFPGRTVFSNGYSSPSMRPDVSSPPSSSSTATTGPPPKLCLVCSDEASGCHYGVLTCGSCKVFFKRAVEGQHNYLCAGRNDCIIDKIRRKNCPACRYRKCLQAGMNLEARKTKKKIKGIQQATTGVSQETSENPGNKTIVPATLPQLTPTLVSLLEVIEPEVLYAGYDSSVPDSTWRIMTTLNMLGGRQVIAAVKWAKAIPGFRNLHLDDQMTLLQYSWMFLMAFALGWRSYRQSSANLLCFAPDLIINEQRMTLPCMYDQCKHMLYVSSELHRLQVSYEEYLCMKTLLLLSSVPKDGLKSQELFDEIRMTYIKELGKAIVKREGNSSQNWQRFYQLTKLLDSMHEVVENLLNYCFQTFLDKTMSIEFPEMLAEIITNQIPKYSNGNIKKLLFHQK
How it was run: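 Quantitative HTS using CellSensor MMTV-bla HeLa cells in charcoal/dextran-treated serum; compounds tested up to 92 uM. After 18 h at 37 C, CCF4 dye reported reporter induction.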

[10] = biological target: Glucocorticoid receptor (Homo sapiens) (UniProt P04150); assay: qHTS assay for small molecule antagonists of glucocorticoid receptor signaling (AID 588533; active = well fitted inhibition curve with a large enough effect in the signal ratio, with a control signal flat, not every such curve was filed as active; the % refers to the signal ratio;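 also: cells stimulated with 2 nM dexamethasone as agonist; % is scaled to controls: 0 for no effect and ±100 for the full control effect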)
How it was run: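 Antagonist-mode qHTS: compound titrations added to GRE-bla HeLa cells, then dexamethasone 2 nM final; 18 h, 37 C. CCF4 FRET fluorescence normalized to dexamethasone and DMSO; IC50 from Hill fit.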

[11] = qHTS assay for small molecule antagonists of peroxisome proliferator-activated receptor delta signaling (AID 588535); settings: HEK293T PPARd-UAS-bla, beta-lactamase FRET ratio, 18 h; 460 nm channel;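 also: cells co-treated with a PPAR-delta agonist as stimulator during compound exposure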
How it was run: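 HEK293T PPAR-delta-UAS-bla cells, 4000/well, 2% charcoal/dextran FBS; 5 h 37 C; cpd titration; 18 h 37 C; CCF4 2 h RT; FI 460/530 nm; Hill fit → IC50, efficacy.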

[12] = biological target: Peroxisome proliferator-activated receptor gamma (Homo sapiens) (UniProt P37231); assay: qHTS assay for small molecule antagonists of peroxisome proliferator-activated receptor gamma signaling (AID 588537; active = well fitted inhibition curve with a large enough effect in the signal ratio, with a control signal flat, not every such curve was filed as active; the % refers to the signal ratio;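 also: reporter cells co-stimulated with 50 nM rosiglitazone agonist during compound treatment; % of control where 0% means no effect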)
Sequence of Peroxisome proliferator-activated receptor gamma (Homo sapiens) (P37231 whole entry, looked up): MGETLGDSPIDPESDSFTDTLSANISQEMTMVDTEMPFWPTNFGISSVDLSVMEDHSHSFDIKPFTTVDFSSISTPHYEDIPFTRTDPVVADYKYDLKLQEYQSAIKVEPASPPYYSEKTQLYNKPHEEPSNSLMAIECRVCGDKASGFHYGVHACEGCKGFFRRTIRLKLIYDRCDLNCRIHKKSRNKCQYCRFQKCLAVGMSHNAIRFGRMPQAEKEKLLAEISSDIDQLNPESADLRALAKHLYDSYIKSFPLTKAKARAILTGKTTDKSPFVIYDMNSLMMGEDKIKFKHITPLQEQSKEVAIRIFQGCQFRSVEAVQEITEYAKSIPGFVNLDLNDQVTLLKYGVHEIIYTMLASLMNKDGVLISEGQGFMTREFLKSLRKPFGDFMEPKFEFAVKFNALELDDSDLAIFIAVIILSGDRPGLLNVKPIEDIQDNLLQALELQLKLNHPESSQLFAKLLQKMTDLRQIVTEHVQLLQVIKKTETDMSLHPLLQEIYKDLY
How it was run: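 Antagonist mode, beta-lactamase reporter in HEK293; charcoal/dextran FBS 1%; 3000 cells/well, 37 C 6-6.5 h; cpd titration + rosiglitazone 50 nM final, 16 h 37 C; CCF4, 2 h RT; 460/530 nm; Hill fit → IC50, efficacy.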

[13] = qHTS assay to identify small molecules that stimulate interleukin-8 (IL-8) secretion (AID 651758; active = well fitted activation curve with a large enough effect in the signal ratio; the % refers to the signal ratio; also: potency is read from the fitted curve at half-maximal effect; as to activation: 0% is about no effect)
How it was run: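 Secreted IL-8 measured by TR-FRET sandwich (cryptate and XL665 antibodies) from THP-1 cells exposed to compound overnight (16 hrs, 37 C).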

[14] = Cell Viability - LYMP2-007 (AID 979);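 also: cells exposed to compound for 24 h before reading; 0% = DMSO only and the negative end = 92 µM tetraoctylammonium bromide; nearly all actives have a fitted effect of over 60% in size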
How it was run: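 Human lymphoblastoid LYMP2-007 cells (2500/well) preincubated 5 h at 37 C, then treated 24 h at 37 C in complete medium. Viability by CellTiter-Glo ATP luminescence after 30 min at room temperature; AC50 from Hill fits.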

[15] = biological target: Bile acid receptor (Homo sapiens) (UniProt Q96RI1); assay: qHTS assay for small molecule antagonists of farnesoid X receptor signaling (AID 588526; calls by dose curve; also: potency is read from the fitted curve at half-maximal effect)
Sequence of Bile acid receptor (Homo sapiens) (Q96RI1 whole entry, looked up): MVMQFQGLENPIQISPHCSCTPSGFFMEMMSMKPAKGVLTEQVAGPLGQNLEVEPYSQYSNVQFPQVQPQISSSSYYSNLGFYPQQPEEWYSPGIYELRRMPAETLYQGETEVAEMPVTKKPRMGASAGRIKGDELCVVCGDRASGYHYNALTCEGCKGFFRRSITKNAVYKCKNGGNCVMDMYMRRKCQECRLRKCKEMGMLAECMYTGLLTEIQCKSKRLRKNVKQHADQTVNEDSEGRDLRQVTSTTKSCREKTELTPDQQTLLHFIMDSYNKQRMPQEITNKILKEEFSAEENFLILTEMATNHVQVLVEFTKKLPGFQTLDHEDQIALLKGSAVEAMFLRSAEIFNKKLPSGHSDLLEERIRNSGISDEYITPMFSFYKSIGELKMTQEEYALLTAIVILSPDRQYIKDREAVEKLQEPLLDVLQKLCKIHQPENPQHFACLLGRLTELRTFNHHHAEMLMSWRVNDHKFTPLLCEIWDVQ
How it was run: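 Beta-lactamase reporter antagonist mode: HEK293T FXR-UAS-bla cells, titrated compound, CDCA stimulation, 16 h 37 C, CCF4 dye 2 h RT. Data normalized to CDCA 50 uM and DMSO; Hill-fit IC50.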

[16] = biological target: Retinoic acid receptor RXR-alpha (Homo sapiens) (UniProt P19793); assay: qHTS assay for small molecule agonists of retinoid X receptor alpha signaling (AID 588544; calls by dose curve;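 also: 0% = DMSO basal wells and 100% = reference agonist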)
Sequence of Retinoic acid receptor RXR-alpha (Homo sapiens) (P19793 whole entry, looked up): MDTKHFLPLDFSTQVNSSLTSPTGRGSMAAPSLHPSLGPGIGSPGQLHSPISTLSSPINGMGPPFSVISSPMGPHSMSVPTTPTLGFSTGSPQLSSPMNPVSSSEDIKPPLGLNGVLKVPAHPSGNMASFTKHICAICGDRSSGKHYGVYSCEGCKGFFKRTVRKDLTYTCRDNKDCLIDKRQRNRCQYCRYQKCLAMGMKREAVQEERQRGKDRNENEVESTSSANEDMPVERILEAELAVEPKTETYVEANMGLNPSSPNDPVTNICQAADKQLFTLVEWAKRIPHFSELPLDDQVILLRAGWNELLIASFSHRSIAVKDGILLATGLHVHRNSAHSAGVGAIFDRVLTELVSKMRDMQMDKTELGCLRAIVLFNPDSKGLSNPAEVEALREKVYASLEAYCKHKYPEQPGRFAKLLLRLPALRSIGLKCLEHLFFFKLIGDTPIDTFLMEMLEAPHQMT

[17] = Cell Viability - SH-SY5Y (AID 544); settings: SH-SY5Y neuroblastoma cell viability; viability change, negative = cytotoxic: at 92.2 µM (top of the series)
How it was run: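 SH-SY5Y human neuroblastoma cells (1500/well) incubated 5 h, then compound-treated 40 h at 37 °C in complete medium. Viability read as intracellular ATP by CellTiter-Glo luminescence after 20 min; AC50 from Hill-equation fits of qHTS concentration-response.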

[18] = Cell Viability - LYMP2-011 (AID 969);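 also: cells exposed to compound for 24 hours; 0% = DMSO only and full inhibition = 92 µM tetraoctylammonium bromide; nearly all actives have a fitted effect of over 60% in size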
How it was run: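 2500 cells/well in complete medium, compound-treated 24 h at 37 C. Viability read as intracellular ATP by CellTiter-Glo luminescence after 30 min at room temperature. AC50 from Hill fits of qHTS concentration-response data.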

[19] = biological target: Vitamin D3 receptor (Homo sapiens) (UniProt P11473); assay: qHTS assay for small molecule antagonists of vitamin D receptor signaling (AID 588541; calls by dose curve;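 also: receptor activated by calcitriol during compound treatment; % is scaled to controls: 0 for no effect and ±100 for the full control effect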)
Sequence of Vitamin D3 receptor (Homo sapiens) (P11473 whole entry, looked up): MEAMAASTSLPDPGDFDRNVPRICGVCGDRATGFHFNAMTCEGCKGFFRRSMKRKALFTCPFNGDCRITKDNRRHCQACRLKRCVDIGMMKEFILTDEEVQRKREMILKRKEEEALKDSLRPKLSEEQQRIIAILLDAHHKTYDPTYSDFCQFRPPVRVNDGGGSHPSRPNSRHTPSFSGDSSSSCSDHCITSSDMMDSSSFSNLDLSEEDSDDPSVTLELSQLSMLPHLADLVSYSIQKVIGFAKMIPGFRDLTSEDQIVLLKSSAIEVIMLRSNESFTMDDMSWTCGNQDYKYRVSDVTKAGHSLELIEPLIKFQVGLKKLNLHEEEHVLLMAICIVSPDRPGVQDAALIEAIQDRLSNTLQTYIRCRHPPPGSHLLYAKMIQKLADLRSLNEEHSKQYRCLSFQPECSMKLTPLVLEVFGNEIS
How it was run: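 Antagonist-mode beta-lactamase reporter assay: HEK293T VDR-UAS-bla cells were exposed to titrated compound alongside 1-alpha,25-dihydroxyvitamin D3 at 3 nM final for 16 h. Values were normalized to the 50 nM agonist control and DMSO basal, with IC50 and efficacy from Hill equation fits.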

[20] = Cell Viability - NIH 3T3 (AID 541); settings: NIH 3T3 cell viability, qHTS; activity change, negative = cytotoxicity: at 92.2 µM (top of the series);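 also: plate controls were DMSO alone for no effect and tamoxifen positive control for full effect; nearly all actives have a fitted effect of over 25% in size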
How it was run: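 Mouse NIH 3T3 fibroblasts, 1000 cells/well, rested 5 hr at 37 °C, then exposed to compound for 40 hr at 37 °C in complete medium. Viability read as intracellular ATP by CellTiter-Glo luminescence; AC50 from Hill-equation fits of concentration-response data.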

CC(=O)Nc1cccc(C)c1
inactive: Potency [1] | outcome [2] | Potency [3] | Potency [4] | Potency [5] | Potency [6] | Potency [7] | Potency [8] | activation [9] -1.44% | Potency [10] | Potency [12] | Potency [13]
-12.4%: max response [11]

C[Si](C)(C)Cl
inactive: outcome [2] | Potency [3] | Potency [14] | Potency [7] | Potency [8] | Potency [15] | Potency [10] | Potency [16]

C=CC1CO1 (configuration not stated)
inactive: Potency [17] | outcome [2] | Potency [18] | Potency [3] | Potency [4] | Potency [14] | Potency [7] | activation [9] -10.4% | Potency [10] | Potency [12] | Potency [19]

CCCCCCCCC1CO1 (configuration not stated)
inactive: Potency [18] | Potency [5] | Potency [14] | Potency [6] | Potency [7] | Potency [15] | Potency [10] | Potency [12] | Potency [16]
-10.9%: max response [11]

CCCCOC(=O)COc1ccc(Cl)cc1Cl
inactive: Potency [17] | Potency [18] | Potency [3] | Potency [14] | Potency [6] | Potency [7] | Potency [15] | Potency [12] | Potency [16] | Potency [13]

Brc1ccc(-c2ccccc2)cc1
inactive: Potency [17] | outcome [2] | Potency [18] | Potency [3] | Potency [4] | Potency [7] | Potency [10] | Potency [19] | Potency [16]

Oc1ccc(O)c2c(O)cccc12
inactive: Potency [1] | Potency [8] | activation [9] -3.75% | Potency [16]
active: Potency [13] 75 µM

CCc1ccc(C(c2ccc(CC)cc2)C(Cl)Cl)cc1
inactive: Potency [17] | Potency [3] | Potency [4] | Potency [6] | Potency [8] | activation [9] 1.14% | Potency [10]

CC(=O)OC(C(=O)c1ccccc1)c1ccccc1 (configuration not stated)
inactive: Potency [3] | Potency [4] | Potency [5] | Potency [7] | Potency [8] | Potency [15] | Potency [10] | Potency [12] | Potency [16] | Potency [13]

C=CC(=O)CC
inactive: Potency [1] | activity change, negative = cytotoxicity [20] -11.9% | outcome [2] | Potency [3] | Potency [4] | Potency [6] | Potency [7] | Potency [15]

Nc1ccc(N=Nc2ccccc2)c(N)c1
inactive: outcome [2] | Potency [18] | Potency [6] | Potency [8] | Potency [10] | Potency [12] | Potency [16]

Nc1ccc2c(c1)C(=O)c1ccccc1C2=O
-6.52%: max response [11]
inactive: Potency [5] | Potency [10]

Cc1cc(=O)oc2cc(O)cc(O)c12
inactive: Potency [17] | outcome [2] | Potency [18] | Potency [3] | Potency [4] | Potency [6] | Potency [15] | activation [9] 9.06% | Potency [10] | Potency [19]

c1c[nH]cn1
inactive: Potency [18] | Potency [4] | Potency [5] | Potency [14] | Potency [6] | Potency [7] | Potency [8] | activation [9] -7.19% | Potency [10] | Potency [16] | Potency [13]
30.3%: max response [11]

O=c1[nH]ncc2ccccc12
active: viability change, negative = cytotoxic [17] -82.8%
inactive: Potency [4] | Potency [5] | Potency [14] | Potency [8] | Potency [10] | Potency [19] | Potency [16]

Nc1ccc(-c2ccc(N)c(O)c2)cc1O
inactive: Potency [1] | outcome [2] | activation [9] 0.0418% | Potency [19]
active: activity change, negative = cytotoxicity [20] -88.2%

O=[N+]([O-])c1ccccc1Nc1ccccc1
inactive: outcome [2] | Potency [18] | Potency [3] | Potency [4] | Potency [7] | Potency [8] | Potency [10] | Potency [19]

O=CC(=O)c1ccccc1
inactive: Potency [1] | Potency [17] | Potency [3] | Potency [8] | activation [9] -5.46% | Potency [10] | Potency [19] | Potency [16] | Potency [13]
7.18%: max response [11]

Nc1cc(C(=O)O)c(O)c(S(=O)(=O)O)c1
inactive: Potency [4] | Potency [5] | Potency [14] | Potency [6] | Potency [7] | Potency [10] | Potency [19]

Nc1cnn([C@@H]2O[C@H](CO)[C@@H](O)[C@H]2O)c(=O)n1
active: Potency [15] 25.1 µM | Potency [13] 75 µM
inactive: Potency [1] | activity change, negative = cytotoxicity [20] 4.75% | Potency [17] | Potency [3] | Potency [4] | Potency [5] | Potency [14] | Potency [6] | Potency [7] | Potency [8] | Potency [10]

O=C(Cl)c1ccc([N+](=O)[O-])cc1
inactive: Potency [1] | activity change, negative = cytotoxicity [20] -20% | outcome [2] | Potency [4] | Potency [5] | Potency [14] | Potency [6] | Potency [7] | Potency [8] | activation [9] -2.19% | Potency [10] | Potency [16] | Potency [13]
8.99%: max response [11]

CCOC(=O)C1OC1c1ccccc1 (configuration not stated)
active: Potency [13] 59.6 µM
inactive: Potency [17] | Potency [18] | Potency [3] | Potency [5] | Potency [6] | Potency [7] | Potency [10] | Potency [12] | Potency [19]
-6.92%: max response [11]

O=C(O)/C=C/c1ccc(/C=C/C(=O)O)cc1
-11.1%: max response [11]
inactive: Potency [18] | Potency [4] | Potency [6] | Potency [7] | activation [9] 12.3% | Potency [10] | Potency [16]

O=C(OCc1ccccc1)c1ccccc1O
inactive: Potency [17] | outcome [2] | Potency [3] | Potency [4] | Potency [5] | Potency [14] | Potency [6] | Potency [7] | Potency [8] | Potency [10] | Potency [19] | Potency [13]
2.34% and -10.8%: max response [11]

Cc1ccc(S(N)(=O)=O)cc1
10.9% and 2.08%: max response [11]
inactive: outcome [2] | Potency [18] | Potency [3] | Potency [14] | Potency [6] | Potency [7] | Potency [15] | activation [9] 1.06% and -7.61% | Potency [10] | Potency [12] | Potency [13]
